Shown are actives, neighbours in structure and some others; about 4.9% of the full set was active somewhere.
PP1 inh: counter-screen for PP5 inhibitors: inhibitors of human PP1-alpha | P62136 | 320,000 tested, 0.9% active | inhibition, % at 6.7 µM | purified PP1alpha, OMFP fluorescence;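 active means inhibition above the mean inhibition of all tested compounds plus 3 SD, computed separately for each screening campaign, cut at about 15% in these data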
Calb FLC: C. albicans growth modulation with fluconazole; C. albicans CaCi-2 (fluconazole-resistant clinical isolate) + fluconazole, Alamar Blue growth, 48 h; growth inhibition, % (test concentration not listed); 300,000 tested, 0.57% active;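 active means growth inhibition above about 58% in most replicates, limit read from the data, passing the limit was not always enough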;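 further: all wells also contain fluconazole at 8 µg/ml as a sub-toxic cotreatment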
PP5 primary: inhibitors of human protein phosphatase 5 (PP5). P53041. purified PP5c, OMFP substrate fluorescence. inhibition, % at 6.7 µM. 320,000 tested, 0.18% active. AID 1987;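 active means inhibition above the campaign's mean inhibition across all tested compounds plus 3 SD, cut at about 9.5% in these data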
Target sequence (P53041 whole entry, looked up): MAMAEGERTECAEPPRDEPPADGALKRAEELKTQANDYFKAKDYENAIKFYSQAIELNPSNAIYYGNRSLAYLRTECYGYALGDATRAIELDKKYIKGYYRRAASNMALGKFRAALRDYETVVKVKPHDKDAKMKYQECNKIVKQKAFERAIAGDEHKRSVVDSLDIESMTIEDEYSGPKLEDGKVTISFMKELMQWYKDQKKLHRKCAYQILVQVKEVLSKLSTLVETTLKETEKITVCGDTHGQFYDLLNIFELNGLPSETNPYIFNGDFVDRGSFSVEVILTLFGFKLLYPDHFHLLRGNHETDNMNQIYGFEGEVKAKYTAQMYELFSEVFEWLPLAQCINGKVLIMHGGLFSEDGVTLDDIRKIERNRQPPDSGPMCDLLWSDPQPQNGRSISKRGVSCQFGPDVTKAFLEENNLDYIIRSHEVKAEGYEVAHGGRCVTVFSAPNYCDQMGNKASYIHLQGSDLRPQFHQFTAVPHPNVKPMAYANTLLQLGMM
Mdm2 MdmX PPI: inhibitors of human Mdm2/MdmX interaction; O15151+Q00987; SaOS-2 split-luciferase Mdm2/MdmX complementation, luminescence; inhibition, % at 8 µM; 330,000 tested, 3% active;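 active means inhibition of at least 50% at 8 µM in the primary screen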
Beta apoptosis: blocks beta cell apoptosis | INS-1E cytokine-induced death, ATP luminescence, 48 h; percent of positive-control rescue, neutral wells zero | protection from apoptosis, % (no concentration beside the values) | 300,000 tested, 0.8% active | AID 435005;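 active means Every replicate reaches about 75%, or at least half do and their mean reaches it too, limit read from the data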;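 further: higher means more ATP so stronger rescue from cytokine killing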
CSC inhib: cancer stem cell inhibition; cancer stem cell-like cells viability, luminescence; inhibition, % at 7.5 µM; 300,000 tested, 1.1% active; in the data active means inhibition above about 75%; tested in HMLE shEcad cells
Mdm2 MdmX conf: human Mdm2/MdmX binding inhibition, confirmed; inhibition, % at 8 µM; 10,000 tested, 55% active; luminescent assay; shares compounds with Mdm2 MdmX PPI; in the data active means inhibition above about 40%
Full FLuc ctr: inhibits full-length luciferase, flagging false Mdm2/MdmX hits. SaOS-2 full-length luciferase counterscreen, luminescence. inhibition, % at 8 µM. shares compounds with Mdm2 MdmX PPI. AID 504607. 6,200 tested, 77% active;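 active means mean inhibition at 8 µM reaching about 37%, which flags the compound as non-specific, limit read from the data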;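 further: p53-null SaOS-2 cells with luciferase driven by a doxycycline-inducible promoter; compound on cells about two nights before reading with doxycycline added after day one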
A number is an active result; . = inactive; ? = inconclusive; / = no result shown.

SMILES | PP1 inh | Calb FLC | PP5 primary | Mdm2 MdmX PPI | Beta apoptosis | CSC inhib | Mdm2 MdmX conf | Full FLuc ctr
CS(=O)(=O)Nc1ccc(C(=O)Nc2cccc([N+](=O)[O-])c2)cc1 | . | . | . | . | . | . | / | /
COc1ccc(C(=O)Nc2cccc(NC(=O)c3ccc(OC)c(OC)c3)n2)cc1OC | . | . | . | 55 | . | . | 49 | 89
O=C(NCC(c1ccco1)N1CCc2ccccc21)C(=O)Nc1ccc(F)cc1F (stereo not drawn) | . | . | . | 52 | . | . | 72 | 65
O=C(Nc1ccc(N2CCN(C(=O)c3cccs3)CC2)cc1)c1ccc([N+](=O)[O-])o1 | / | ? | / | 72 | . | 100 | 80 | 39
C=C(C)C(=O)Nc1cccc(C2=NOC3(C2)C[C@H](C(N)=O)N(C(=O)CC)C3)c1 (stereo partly drawn) | . | . | . | . | . | . | / | /
O=C(CN1CCN(S(=O)(=O)c2ccccc2F)CC1)NC1CCCC1 | . | . | . | . | . | . | / | /
O=C(NCCc1ccccn1)C(F)(F)C(F)(F)C(F)(F)C(F)(F)C(F)(F)C(F)F | . | . | . | . | . | . | / | /
O=C(CNC(=O)c1ccccc1F)OC(C(=O)Nc1cc(C(F)(F)F)ccc1Cl)c1ccccc1 (stereo not drawn) | . | . | . | . | . | . | / | /
CCc1ccc(CC2S/C(=C(\C#N)C(C)=O)NC2=O)cc1 (stereo not drawn) | . | . | . | 61 | / | . | 74 | 70
O=[N+]([O-])c1ccc(-c2nc(Nc3ccc(O)cc3)c3ccccc3n2)cc1 | / | . | / | 70 | . | . | . | /
O=C(Nc1cccc(C(F)(F)F)c1)N(Cc1ccc(Cl)cc1)CC(O)C(F)(F)F (stereo not drawn) | . | . | . | 67 | . | . | . | /
O=C(NCCc1ccccc1)c1ccc2c(c1)OCCCO2 | . | . | . | 97 | . | . | 94 | 52
Nc1cccc2nsnc12 | . | . | . | . | . | . | / | /
Cc1nc(SC(C)C(=O)NCC2CCCO2)c2cc(-c3ccccc3)sc2n1 (stereo not drawn) | . | . | . | 97.3 | . | . | 95.9 | 54.8
